“And” between values parts separate entries of the source, which are not always exact repeats. Equal entries are not always repeated. Out of some 260,000 compounds screened, about 1,500 (0.58%) were called active. Another 5% or so got no clear call; they are omitted. Only a sample is shown. Entries with a potency or affinity are not part of this list. A number with no mark means an inactive call.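 The calls were made as follows: active = inhibition above a set limit at one or more doses, reproduced on every date tested; inconclusive = results disagree between test dates, or hit never tested in dose response; inactive = the rest.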

The target in this assay is Virion infectivity factor (Human immunodeficiency virus type 1 group M subtype B (isolate BH10)) + Virion infectivity factor (Human immunodeficiency virus type 1 group M subtype B (isolate BRU/LAI)) + Virion infectivity factor (Human immunodeficiency virus type 1 group M subtype B (isolate PCV12)) + Virion infectivity factor (Human immunodeficiency virus type 1 group M subtype B (isolate HXB2)) + DNA dC->dU-editing enzyme APOBEC-3G (Homo sapiens) (UniProt P69720+P69721+P69722+P69723+Q9HC16). Kind of assay: HIV-1 Vif–A3G interaction blockers – biochemical, TR-FRET, GST-Vif 1-94, biotin-A3G peptide, dose response retest, primary screen (AID 1117319).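 Also: Vif residues 1-94 fused to GST binding biotinylated APOBEC3G peptide 110-148; 0% = full assay without inhibitor and 100% = GST in place of GST-Vif.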 To be noted: TR-FRET GST-Vif / biotin-A3G peptide binding; hits give high values. A general note: TR-FRET usually uses a lanthanide donor and a delayed reading to cut background.
Consider `O=C(CCOc1ccccc1)Nc1ccc([N+](=O)[O-])cc1`, for which the inhibition was 5.33%.
Consider `COc1ccc(NC(=O)CN(C)C(=O)c2cc(-c3ccc(OC)cc3)nc3ccccc23)cc1`, for which the inhibition was -5.94%.
Turning to `Cc1ccc(NC(=O)CN(C)C(=O)c2cc(-c3ccco3)nc3ccccc23)cc1`, the inhibition is 55.7%.
With `COc1ccc(NC(=O)CN(C)C(=O)c2cc(-c3ccc(Cl)cc3)nc3ccccc23)cc1` the figure was 2.66%.
For the molecule `CN(CC(=O)Nc1cccc(F)c1)C(=O)c1cc(-c2ccccc2)nc2ccccc12`, the inhibition was -4.43%.
In the case of `CCOc1ccc(NC(=O)CN(C)C(=O)c2cc(-c3ccco3)nc3ccccc23)cc1OCC`, the inhibition was -2.81%.
Consider `COc1cccc(NC(=O)CN(C)C(=O)c2cc(-c3ccco3)nc3ccccc23)c1`, for which the inhibition was 23.7%.
For `Cc1ccc(NC(=O)c2cc(-c3ccco3)nc3ccccc23)cc1S(=O)(=O)N1CCOCC1`, the inhibition is 32.6%.
As to `COc1ccc(NC(=O)c2cc(C)nc3ccccc23)cc1S(=O)(=O)N1CCOCC1`, the inhibition is -2.24%.
Turning to `CC(=O)c1cccc(N/C=C\c2nnnn2-c2ccc(F)cc2)c1`, the inhibition is -15.5%.
As to `CCOC(=O)c1ccc(-c2c(C)cc3oc(=O)cc(-c4ccccc4)c3c2C)cc1`, the inhibition was -7.8%.
With `CC1=NN(c2cccc(F)c2)C(=O)/C1=C/c1ccc(N(C)C)cc1` the figure was 7.52%.
As to `O=[N+]([O-])c1ccc2c(c1)c(-c1ccccc1)nc1nncn12`, the inhibition was 1.68%.
Consider `CN(C)c1ccc(C=c2c3ccccc3n3c2c2c([n+]3C)CCCC2)cc1`, for which the inhibition was 26.6%.
The figure for `CCN(CC)CC(O)Cn1c(C)c(-c2ccccc2)c2cc([N+](=O)[O-])ccc21` (stereo unspecified) is -3.66%; for `COc1ccc(C(=O)c2ccc(N(C)C)cc2)c2ccccc12` it is -5.09%.
As to `CN(C)c1ccc(C=O)c(Oc2ccccc2)c1`, the inhibition was -6.28%.
For `Cc1cccc(C)c1NC(=O)C1CCCN(CCCc2ccccc2)C1` (stereo unspecified), the inhibition is 3.24%.
As to `COC(=O)c1ccc(CNC(=O)c2ccc(NS(=O)(=O)c3ccc4[nH]c(=O)[nH]c4c3)cc2)cc1`, the inhibition was -7.35%.
`CCOc1ccc(NC(=O)/C(C=Nc2ccccc2)=C(\C)O)cc1`: the inhibition was -3.41%.
As to `CCCc1nc(SCC(=O)N2CCCC2)c2ccccc2n1`, the inhibition is -0.12%.
Regarding `CC(C)(C)OC(=O)N(CCc1ccccc1)Cc1ccccc1OCc1cccc(NC(=O)C2CCCC2)c1`, the inhibition was 1.13%.
As for `CN(C)CCCNC(=O)C[C@H]1C[C@H](C(=O)N2CCCCC2)[C@@]2(CCc3ccccc3)c3[nH]c4ccc(Cl)cc4c3CCN2C1=O`, the inhibition is 3.82%.
For `Cc1ccc(N=CC2=C(O)CC(c3ccco3)CC2=O)cc1` (stereo unspecified), the inhibition is 14.7%.
With `CC(C)C(=O)N1CCN(CCN=CC2=C(O)CC(c3ccco3)CC2=O)CC1` (stereo unspecified), the inhibition is -5.81% and 11.7%.
With `O=C1CC(c2ccco2)CC(O)=C1C=NCCN1CCNCC1` (stereo unspecified), the inhibition is 31.7%.
With `O=C1CC(c2ccco2)CC(O)=C1C=Nc1ccccc1-c1ccccc1` (stereo unspecified) the figure was 18.4%.
Turning to `Cc1[nH]nc(N=CC2=C(O)CC(c3ccco3)CC2=O)c1-c1ccc(Cl)cc1` (stereo unspecified), the inhibition is 8.53%.
Take `CCc1ccc(N=CC2=C(O)CC(c3ccco3)CC2=O)cc1` (stereo unspecified): the inhibition was -1.68%.
Turning to `O=C1CC(c2ccco2)CC(O)=C1C=NCCN1CCN(C(=O)Nc2ccc(Cl)cc2)CC1` (stereo unspecified), the inhibition was -5.15%.
As to `O=C1CC(c2ccccc2)CC(O)=C1C=Nc1ccccc1Cl` (stereo unspecified), the inhibition is -5.59%.
For `COc1cccc(NC(=O)CC(C)=O)c1`, the inhibition was 3.45%.
The figure for `CCNc1nc(NC(C)(C)C)nc(SCC(N)=O)n1` is -9.57%.
As to `O=C(CN(Cc1cccs1)C(=O)CSc1nnc(COc2ccccc2)o1)NC1CCCCC1`, the inhibition is 3.54%.
With `COc1ccc(C)cc1NC(=S)N1CCN(c2ncccn2)CC1` the figure was 6.81%; with `CC1CCN(S(=O)(=O)c2ccc(C(C)C)cc2)CC1`, -4.55%.
In the case of `Cc1cn([C@H]2C[C@H](O)[C@@H](CCC(=O)NCc3ccco3)O2)c(=O)[nH]c1=O`, the inhibition was 3.31%.
With `Cc1cc(NC(=O)c2cc(-c3ccc(O)cc3)on2)no1` the figure was -3.11%; with `C=CCSc1nc2sc(C)c(C)c2c(=O)n1CC=C`, -3.91%.
With `O=C1C2CCCN2C(c2ccccc2)N1c1ccc(Cl)cc1` (stereo unspecified) the figure was 15.8%; with `O=C1C2CCCN2C(c2cccs2)N1c1ccc(Cl)cc1` (stereo unspecified), -1.78%.
As to `COc1ccc(N2C(=O)C3CCCN3C2c2cccs2)cc1` (stereo unspecified), the inhibition was -1.1%.
As to `COc1cc(C2N(c3ccccn3)C(=O)C3CCCN32)cc(OC)c1OC` (stereo unspecified), the inhibition is -8.96%.
As for `O=C(CNC(=O)c1ccc(Br)o1)Nc1cccc(S(=O)(=O)N2CCOCC2)c1`, the inhibition was 1.25%.
As to `CC1CCCCC1NC(=O)c1c(O)nc2ccccn2c1=O` (stereo unspecified), the inhibition is -12.1%.
For `COc1ccc(C(=O)Nc2ccc3c(c2)OCCO3)c(OC)c1`, the inhibition is 1.98%.
The figure for `Cc1ccc(C(=O)n2ncn(C)c2=S)cc1` is -5.15%; for `COC(=O)CN1C(=O)COc2ccc(S(=O)(=O)N3CCCCC3)cc21` it is -2.76%; for `Cc1cc(N)c2ccccc2n1` it is 3.24%.
As for `Nc1cccc2nc3ccccc3cc12`, the inhibition is 11.9%.
On to `O=C(CN1CCC(C(=O)c2ccc3c(c2)OCCO3)CC1)Nc1ccccc1F`, for which the inhibition is 2.56%.
Consider `COc1cccc(C2NC(=O)c3ccccc3O2)c1OC` (stereo unspecified), for which the inhibition is -1.95%.
Turning to `Cc1cc(-c2nnc(CCC(=O)N(CC3CC3)CC3CCCO3)o2)no1` (stereo unspecified), the inhibition was 0.72%.
With `Cc1ccc(-c2cc(C(=O)Nc3c(C)n(C)n(-c4ccccc4)c3=O)[nH]n2)c(O)c1` the figure was 23.2%; with `CC(=O)N1CCN(c2ccc(NC(=O)c3ccc4c(c3)OCO4)cc2)CC1`, 18.3%.
On to `CC(=O)N1CCN(c2ccc(NCc3cccc4ccccc34)cc2)CC1`, for which the inhibition was 28.3%.
The figure for `O=C(c1ccccc1)N1CCN(c2ccc(NCc3ccc4c(c3)OCO4)cc2)CC1` is 21.7%.
`CC(=O)Nc1ccc(N2CCN(C(C)=O)CC2)cc1`: the inhibition was 24.9%.
`Nc1c(C(=O)CSc2nccn2-c2ccc(Cl)cc2)c(=O)[nH]c(=O)n1C1CC1`: the inhibition is -3.47%.
For the molecule `CC1CCN(CCCCOc2cccc(Br)c2)CC1`, the inhibition was -0.02%.
With `COc1cccc(NC(=O)N(C)C[C@H]2OCc3cnnn3CCCC(=O)N([C@H](C)CO)C[C@@H]2C)c1`, the inhibition is -12.7%.
`COc1ccc(Oc2cccc(Cl)c2CNC(=O)CSCC(=O)O)cc1`: the inhibition is 7.24%.
Take `COc1ccc(NC(=O)Cc2c[nH]c3ccccc23)cc1S(=O)(=O)N1CCOCC1`: the inhibition was -3.49%.
Regarding `Cc1c(NC(=O)C(C)N2C(=O)C3C4C=CC(C4)C3C2=O)c(=O)n(-c2ccccc2)n1C` (stereo unspecified), the inhibition is -0.22%.
`COc1ccc(C(=O)Cn2nnc(-c3ccccc3NC(=O)C3CCCCC3)n2)cc1`: the inhibition was -3.13%.
With `Cc1ccc(OCCCN2C(=O)C(=O)c3cc(C)ccc32)cc1`, the inhibition is -4.93%.
Turning to `Cn1nnnc1SCCNS(=O)(=O)c1ccccc1`, the inhibition is 2.62%.
The figure for `Cc1cccc(Nc2cnn(C34CC5CC(CC(CC(=O)O)(C5)C3)C4)c(=O)c2Cl)c1` is 5.69%; for `Cc1ccc(Nc2cnn(C34CC5CC(CC(CC(=O)O)(C5)C3)C4)c(=O)c2Cl)cc1` it is -0.2%.
As to `O=c1[nH]nc(Cc2ccc3ccccc3n2)c2ccccc12`, the inhibition was -4.55%.
As for `COC(=O)N1CCN(c2ccc(C(C)=O)cc2)CC1`, the inhibition is 5.12%.
On to `Cc1ccc(NC(=O)C2CCCN(S(=O)(=O)c3cnc[nH]3)C2)c(Br)c1` (stereo unspecified), for which the inhibition is 1.69%.
As to `COc1ccc(C(=O)Nc2nc(CC(=O)NCCc3cccc(OC)c3)cs2)cc1`, the inhibition was 0.4%.
`COc1cc(O)cc(/C=C/c2ccccc2)c1`: the inhibition was 6.25%.
The figure for `COc1cc(/C=C/c2ccc(O)cc2)cc(OC)c1` is 0.21%.
`CNS(=O)(=O)c1cccc(C(=O)OCC(=O)NC(C)CCc2ccccc2)c1` (stereo unspecified): the inhibition was 1.38%.
The figure for `COC(=O)c1ccc(-n2nnnc2SC)cc1` is 6.93%.
With `CCOc1ccc(NC(=O)N[C@@H](Cc2ccccc2)C(=O)O)cc1`, the inhibition is 3.58%.
Take `CC(=O)Nc1ccc(NC(=O)CC2Nc3cccc4cccc(c34)NC2=O)cc1` (stereo unspecified): the inhibition is 18%.
Take `O=C(CC1Nc2cccc3cccc(c23)NC1=O)Nc1ccc(F)cc1` (stereo unspecified): the inhibition is 19.5%.
On to `Cc1ccc(C)c(CSc2nnc(C)c(=O)[nH]2)c1`, for which the inhibition was -5.37%.
Regarding `Cc1nn(CC#N)c(=O)n1-c1ccc(F)cc1`, the inhibition was 0.42%.
On to `O=C(CCS(=O)(=O)c1ccc(Cl)cc1)N1CCN(c2ccc(F)cc2)CC1`, for which the inhibition is -4.61%.
`O=C(CCS(=O)(=O)c1ccc(Br)cc1)N1CCN(c2ccc(Cl)cc2)CC1`: the inhibition is 5.94%.
With `COc1ccc(CCN2CCCn3c2nc2c3c(=O)n(CC(N)=O)c(=O)n2C)cc1OC` the figure was -0.32%; with `NS(=O)(=O)c1ccc(Cl)cc1[N+](=O)[O-]`, -11.6%.
The figure for `COc1ccc(N(CN2C(=O)C3CC=CCC3C2=O)C(=O)c2ccco2)cc1` (stereo unspecified) is 18.2%; for `O=C1CCC(=O)N1CN(C(=O)c1ccco1)c1ccc(Cl)c(Cl)c1` it is 3.26% and 3.71%; for `CCc1nn2c(=O)cc(COc3ccc(/C=C4\C(=N)N5N=C(C)SC5=NC4=O)cc3)nc2s1` it is -5.78%.
With `Oc1c(CN2CCOCC2)cc(CN2CCOCC2)c(O)c1CN1CCOCC1` the figure was 4.15%; with `Oc1c(CN2CCOCC2)ccc(CN2CCOCC2)c1O`, 30.9%.

One may read the inhibition as the change of the read-out against control, counted positive when it falls.
